ELG1 genotox: inducers of genotoxicity in HEK293T ELG1-luciferase cells; HEK293T ELG1-luciferase reporter, luminescence, 16 h; Potency, µM (series often up to 46 µM), for inactives: at the highest dose activity change, positive = activation, hits mostly activators; AID 504466; actives 1.3% (n = 330,000); note: % of control where 0% means no effect; nearly all actives have a fitted effect of over 60% in size
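Screening used a luciferase reporter fused to human ELG1 in HEK293T cells. Luminescence was read on a CCD plate imager after 16 hr exposure and 30 min ONE-Glo incubation.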
FLuc counter: firefly luciferase modulation, counter-screen for miR-21 project. actives 6.9% (n = 360,000). P08659. purified FLuc, Km substrates, luminescence inhibition. Potency, µM (highest dose often 57.5 µM), inactives show at the top dose activity change, negative = inhibition, usual class: inhibitors;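 note: plate controls were vehicle for no effect and reference inhibitor for full effect; nearly all actives have a fitted effect of over 55% in size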
Target sequence (P08659 whole entry, looked up): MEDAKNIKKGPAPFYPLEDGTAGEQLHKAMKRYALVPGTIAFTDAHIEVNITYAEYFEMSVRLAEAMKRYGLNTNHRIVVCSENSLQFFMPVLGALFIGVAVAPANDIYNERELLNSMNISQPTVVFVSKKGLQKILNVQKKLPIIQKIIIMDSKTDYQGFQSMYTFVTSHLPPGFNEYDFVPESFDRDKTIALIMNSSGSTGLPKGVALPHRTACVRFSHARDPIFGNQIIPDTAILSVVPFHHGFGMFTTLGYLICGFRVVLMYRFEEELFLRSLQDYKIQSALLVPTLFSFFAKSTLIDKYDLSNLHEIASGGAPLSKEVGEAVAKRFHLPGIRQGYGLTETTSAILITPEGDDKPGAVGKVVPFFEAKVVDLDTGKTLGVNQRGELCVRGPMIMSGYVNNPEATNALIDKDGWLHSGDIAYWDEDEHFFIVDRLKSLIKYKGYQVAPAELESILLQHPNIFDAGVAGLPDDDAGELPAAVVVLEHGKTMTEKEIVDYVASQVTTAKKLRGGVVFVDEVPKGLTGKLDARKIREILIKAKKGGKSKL
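Purified P. pyralis luciferase, 10 nM final, with Km-level 10 uM D-luciferin and 10 uM ATP in 50 mM Tris acetate pH 7.5, 10 mM Mg acetate, 0.01% Tween-20, 0.05% BSA; 6-point qHTS titration about 60 µM downward; luminescence read.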
SMN2 splice enh: enhancers of SMN2 splice variant expression. HEK293 SMN2-luciferase splicing reporter, luminescence, 30-36 h. Potency, µM (titrated, usually from 46.1 µM), for inactives: at the top dose activity change, positive = activation, usual class: activators. actives 2.8% (n = 210,000); note: % of control where 0% means no effect; nearly all actives have a fitted effect of over 55% in size
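qHTS luciferase splicing reporter: luminescence rises when SMN2 exon 7 is included in transfected HEK293 cells. Compound exposure lasted 30-36 h at 37C, with 4.5 mM final sodium butyrate as control, followed by a ONE-Glo read.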
Rab9 prom act: activators of Rab9 promoter. Huh7 Rab9 promoter-luciferase reporter, luminescence, 24 h. Potency, µM (series often up to 9.22 µM), for the others: at the top dose activation, negative = inhibition, actives largely listed as activators. actives 2.8% (n = 320,000); note: % of control where 0% means no effect; nearly all actives have a fitted effect of over 60% in size
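Luciferase signal after 10 min detection reagent at ambient indicates Rab9 promoter upregulation; stably transfected Huh7 cells were treated 24 h with compound in DMSO at 37 °C, 5% CO2.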
NPC1 prom act: NPC1 promoter activation. Huh7 NPC1 promoter luciferase reporter, 24 h. Potency, µM (top dose mostly 9.22 µM), without a hit: top-dose activation, most hits filed as activators. actives 2.4% (n = 320,000); note: % of control where 0% means no effect; nearly all actives have a fitted effect of over 60% in size
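Cells: Huh7 expressing luciferase under the NPC1 promoter, 1500/well. Seeded 2 h, compound added, incubated 24 h at 37 °C. Luciferase reagent, 10 min ambient, then luminescence.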
Luc counter: Kinase-Glo luciferase inhibition (counter-screen) | Q27757 | Kinase-Glo luciferase, ATP luminescence, 8 min | Potency, µM (top dose mostly 38.3 µM), for inactives: at the highest dose activity change, negative = inhibition, hits mostly inhibitors | actives 0.28% (n = 200,000); note: % is set by controls: 0 for no effect and ±100 for the full control effect; nearly all actives have a fitted effect of over 60% in size
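Substrate mix (final 50 mM imidazole pH 7.2, 50 mM KCl, 7 mM MgCl2, 10 uM ATP, 0.01% Tween 20, 0.05% BSA) plus pin-tool compound, then Kinase-Glo detection mix; 8 min ambient, luminescence read.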
* hit, by the source's call. Hits are enriched below; roughly 7.5% of the tested compounds scored in any of these assays. Calls come from the whole dose curve; as a rule, active = well fitted curve in the direction sought with a large enough effect; inconclusive = small, poorly fitted or top-dose-only effect, or another doubt; inactive = no such curve, though single readings can be large; an effect the other way counts as inactive or inconclusive. Potency is the fitted concentration of half-maximal effect.

What do the screens show for `COc1cccc(NC(=O)c2cccc(Cl)c2)c1`?
ELG1 genotox: 2.1µM*; FLuc counter: 3.4µM*; Rab9 prom act: 2µM*; NPC1 prom act: 2.5µM*

How did COC(=O)c1ccc2[nH]c(CO)c(-c3ccccc3)c2c1 do in these assays?
ELG1 genotox: 9%; FLuc counter: -10%; Rab9 prom act: -6%; NPC1 prom act: 3%

Results for CCOc1ccc(-c2c(=O)n(OCc3nc4ccccc4[nH]3)c3ccccc3[n+]2[O-])cc1 ?
ELG1 genotox: -2%; FLuc counter: 17µM*; Rab9 prom act: 20%; NPC1 prom act: -3%

Results for Clc1ccccc1N/N=C/c1ccc2c(c1)OCO2 ?
ELG1 genotox: inconclusive; FLuc counter: 11µM*; SMN2 splice enh: 20µM*; Rab9 prom act: 2.8µM*; NPC1 prom act: 2.8µM*; Luc counter: -25%

Results for O=C(Nc1ccc(N2CCOCC2)cc1)c1ccc2nc(-c3ccco3)c(-c3ccco3)nc2c1 ?
ELG1 genotox: 6%; FLuc counter: -4%; SMN2 splice enh: 5%; Rab9 prom act: 1%; NPC1 prom act: -1%; Luc counter: 4%

How did c1ccc(-c2nc3c(ccc4ccccc43)[nH]2)nc1 do in these assays?
ELG1 genotox: 18%; FLuc counter: 3.8µM*; SMN2 splice enh: 14µM*; Rab9 prom act: inconclusive; NPC1 prom act: 2.8µM*; Luc counter: -15%

What do the screens show for `COc1cccc2c1CCc1c-2nc2ccccc2c1C(=O)O`?
ELG1 genotox: inconclusive; FLuc counter: 0.95µM*; Rab9 prom act: inconclusive; NPC1 prom act: inconclusive

Results for CCOC(=O)CSc1nc2ccccc2c(=O)n1NC(=O)c1ccccc1 ?
ELG1 genotox: inconclusive; FLuc counter: inconclusive; SMN2 splice enh: 16µM*; Rab9 prom act: 3.5µM*; NPC1 prom act: inconclusive; Luc counter: -2%

What do the screens show for `COc1ccc(OC)c(-c2cc(C(=O)N3CCOCC3)no2)c1`?
ELG1 genotox: 0%; FLuc counter: -4%; Rab9 prom act: -4%; NPC1 prom act: 0%

Results for Cc1cc(/C=N/NC(=O)COc2cccc3cccnc23)c(C)n1-c1ccc(O)cc1 ?
ELG1 genotox: 5%; FLuc counter: 3.4µM*; SMN2 splice enh: inconclusive; Rab9 prom act: 30%; NPC1 prom act: 20%; Luc counter: -1%

What do the screens show for `CCOc1ccc(CCNC(=O)COC(=O)c2cccnc2SC)cc1OCC`?
ELG1 genotox: 1%; FLuc counter: -1%; Rab9 prom act: -3%; NPC1 prom act: 0%

Results for Cc1ccc(C2=NN(S(C)(=O)=O)C(c3ccc4nccnc4c3)C2)cc1 (stereo not drawn) ?
ELG1 genotox: inconclusive; FLuc counter: inconclusive; SMN2 splice enh: 13µM*; Rab9 prom act: inconclusive; NPC1 prom act: inconclusive; Luc counter: 3%

How did CC(C)(C)N1CC(C(=O)Nc2ccc(C#N)cc2)CC1=O (stereo not drawn) do in these assays?
ELG1 genotox: -5%; FLuc counter: 0%; Rab9 prom act: -1%; NPC1 prom act: -2%

What do the screens show for `OCc1cn(-c2ccccc2)nc1-c1ccco1`?
ELG1 genotox: inconclusive; FLuc counter: 17µM*; SMN2 splice enh: -5%; Rab9 prom act: 24%; NPC1 prom act: inconclusive; Luc counter: -10%

How did Cc1nc2cc(-c3ccc(Cl)cc3)nn2c(C)c1CCC(=O)NC(C)c1ccc2c(c1)OCCO2 (stereo not drawn) do in these assays?
ELG1 genotox: -9%; FLuc counter: 15µM*; SMN2 splice enh: -73%; Rab9 prom act: -3%; NPC1 prom act: 5%; Luc counter: 0%

How did O=C(NCCc1ccccc1)C1CCCN(c2cnccn2)C1 (stereo not drawn) do in these assays?
ELG1 genotox: -5%; FLuc counter: 0%; Rab9 prom act: -1%; NPC1 prom act: 11%

Results for Cc1cccc(NC(=O)c2sc(-n3nc(C)c(CCC(C)C)c3C)nc2C)c1 ?
FLuc counter: -6%

What do the screens show for `O=C(N/N=C1\CCc2ccccc21)c1ccccc1Cl`?
ELG1 genotox: 18µM*; FLuc counter: 11µM*; SMN2 splice enh: 10µM*; Rab9 prom act: 2.8µM*; NPC1 prom act: 2.2µM*; Luc counter: -4%

Results for NNc1nncc2ccccc12 ?
SMN2 splice enh: 13µM*; Rab9 prom act: 2.3µM*; NPC1 prom act: 2.6µM*; Luc counter: -9%

What do the screens show for `COc1ccc(CC(=O)NC2CC(=O)N(c3ccc4c(c3)OCCO4)C2)cc1` (stereo not drawn)?
FLuc counter: -5%

Results for Cc1noc(Cn2c(=O)c3ccccc3n(CC(=O)Nc3cc(Cl)ccc3C)c2=O)n1 ?
FLuc counter: -2%

What do the screens show for `N#Cc1ccccc1NC(=O)COc1ccccc1C(=O)Nc1ccccc1`?
ELG1 genotox: -3%

What do the screens show for `COC(=O)Cn1ncc(N(C)Cc2ccccc2)c(Cl)c1=O`?
ELG1 genotox: inconclusive; FLuc counter: 12µM*; Rab9 prom act: inconclusive; NPC1 prom act: 2.5µM*

Results for COc1cccc(CNC(=O)c2cc3c(cc2Cl)N2CCCCCC2=NS3(=O)=O)c1 ?
ELG1 genotox: 0%; FLuc counter: -10%; Rab9 prom act: -4%; NPC1 prom act: 0%

What do the screens show for `COc1ccc(-c2nc3ccc([N+](=O)[O-])cc3o2)cc1`?
ELG1 genotox: 6.5µM*; FLuc counter: 0.76µM*; SMN2 splice enh: 11µM*; Rab9 prom act: 1.1µM*; NPC1 prom act: 1.6µM*; Luc counter: -6%

How did O=[N+]([O-])c1ccccc1S(=O)(=O)Nc1cccc(-c2ccc(N3CCCC3)nn2)c1 do in these assays?
ELG1 genotox: inconclusive; FLuc counter: 17µM*; Rab9 prom act: 20%; NPC1 prom act: 23%

What do the screens show for `COc1ccccc1CCNC(=O)Cc1c(C)c2c(O)cc(C)cc2oc1=O`?
FLuc counter: -6%; SMN2 splice enh: 3%

What do the screens show for `Cc1ccc(CNC(=O)CN2C(=O)CSc3ccc(S(=O)(=O)N4CCCC4)cc32)cc1`?
FLuc counter: -7%

High-throughput results: PubChem, National Center for Advancing Translational Sciences (NCATS)
